The nature of assay [1]: optical density shifts of acrAB sulA E. coli – strain DRC41, OD650, 48 h, E. coli filamentation inducer project, primary screen (AID 1152).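 Also: E. coli MC1000 strain DRC41 lacking acrAB efflux pump and sulA.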 As to conditions: higher = more signal, called active from +8 up or from −8 down.
Assay [2] in a line: probe aLefty1 binding on compound microarray – biochemical, small-molecule microarray, 635/667 nm fluorescence, primary screen (AID 1153).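 Also: score merges spot fluorescence with signal-to-noise ratio from the scanned slide images.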 As to conditions: higher = more signal.
Assay [3] in a line: plasmodial surface anion channel blockers, osmotic lysis – cell-based, P. falciparum Indochina, OD700, 1 h, primary screen (AID 1154). To be noted: P. falciparum Indochina infected RBC osmotic lysis, higher = more signal, called active from +8 up or from −8 down.
Assay [4] is described as follows: plasmodial surface anion channel blockers, osmotic lysis – cell-based, P. falciparum Indochina, OD700, 2 h, primary screen (AID 1155).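 Also: lysis reports solute entry through the parasite surface anion channel PSAC.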 To be noted: P. falciparum Indochina infected erythrocytes, higher = more signal, called active from +8 up or from −8 down.
Assay [5] in a line: changes in parasitized red cell lysis, either direction – P. falciparum Indochina, OD700, 3 h, PSAC antagonist project, primary screen (AID 1156). As to conditions: P. falciparum-infected erythrocytes, osmotic lysis, higher = more signal, called active from +8 up or from −8 down.
Assay [6] in a line: plasmodial surface anion channel blockers, osmotic lysis – cell-based, P. falciparum Indochina, OD700, 18 h, primary screen (AID 1157). As to conditions: P. falciparum Indochina infected erythrocytes, osmotic lysis OD700, 18 h; higher = more signal, called active from +8 up or from −8 down.
The nature of assay [7]: S6 kinase pathway phospho-S6 level changes – cell-based, A549, cytoblot, luminescence, serum-stimulated, primary screen (AID 1158).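 Also: serum-stimulated A549 lung adenocarcinoma cells; signal is phosphorylated S6 detected by cytoblot immunostaining with HRP secondary.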 As to conditions: 5 h, higher = more signal.
The target in assay [8] is NADPH oxidase 2 (Homo sapiens) (UniProt P04839). Nature of the assay: compounds shifting NOX2 Amplex Red fluorescence – cell-based, HEK293-NOX2, PMA-stimulated, NOX inhibitor project, primary screen (AID 1159). Also: test concentration not given here. To be noted: 45 min, higher = more signal, called active from +8 up or from −8 down.
In assay [9] the target is NADPH oxidase 4 (Homo sapiens) (UniProt Q9NPH5). The assay can be described thus: compounds shifting NOX4 Amplex Red fluorescence – cell-based, HEK293-NOX4, tetracycline-induced, NOX inhibitor project, primary screen (AID 1160). To be noted: HEK293-NOX4, Amplex Red H2O2 fluorescence, 45 min; higher = more signal, called active from +8 up or from −8 down.
The target of assay [10] is NADPH oxidase 5 (Homo sapiens) (UniProt Q96PH1). Nature of the assay: compounds shifting NOX5 Amplex Red fluorescence – cell-based, HEK293-NOX5, NOX inhibitor project, primary screen (AID 1161). As to conditions: HEK293-NOX5, ionomycin, 45 min, higher = more signal.
A short description of assay [11]: compound effects on lung adenocarcinoma cell viability – A549, calcein-AM fluorescence, 48 h, basal, profiling panel (AID 1162). Also: test concentration not given here. To be noted: higher = more signal.
A short description of assay [12]: compound effects on differentiated 3T3-L1 adipocyte viability – cell-based, 3T3-L1 adipocytes, calcein-AM fluorescence, 48 h, basal, profiling panel (AID 1163). Also: test concentration not given here. As to conditions: 3T3-L1 adipocytes viability, higher = more signal.
Assay [13] can be described thus: compound effects on hepatocellular carcinoma cell viability – HepG2, calcein-AM fluorescence, 48 h, basal, profiling panel (AID 1164). Also: test concentration not given here. To be noted: higher = more signal.
Assay [14] is described as follows: compound effects on multiple myeloma cell viability – MM1S, calcein-AM fluorescence, 48 h, basal, profiling panel (AID 1165). Also: test concentration not given here. As to conditions: higher = more signal.
The nature of assay [15]: calcein-AM signal in unstimulated myeloma cells – cell-based, calcein-AM fluorescence, 48 h, PK04 Diversity Set, profiling panel (AID 1166).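 Also: cells grown under basal conditions without added stimulus; test concentration not given here.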 To be noted: RPMI8226 myeloma viability, higher = more signal.
Assay [16] in a line: JC-1 mitochondrial signal, unstimulated HepG2 cells – cell-based, JC-1 fluorescence, 24 h, 100 nL compound, profiling panel (AID 1167). Also: test concentration not given here. As to conditions: HepG2 mitochondrial potential, higher = more signal.
Assay [17] can be described thus: JC-1 mitochondrial signal, unstimulated adipocytes – cell-based, JC-1 fluorescence, 3T3-L1 adipocytes, 24 h, 100 nL compound, profiling panel (AID 1168). Also: test concentration not given here. As to conditions: JC-1 mitochondrial fluorescence, higher = more signal, called active from +8 up or from −8 down.
The nature of assay [18]: JC-1 mitochondrial signal, unstimulated myeloma cells – cell-based, JC-1 fluorescence, RPMI8226, 24 h, 100 nL compound, profiling panel (AID 1169). Also: test concentration not given here. As to conditions: JC-1 mitochondrial potential fluorescence, higher = more signal.
A short description of assay [19]: JC-1 mitochondrial signal, unstimulated MM1S myeloma – cell-based, JC-1 fluorescence, 24 h, 100 nL compound, profiling panel (AID 1170). Also: test concentration not given here. As to conditions: MM1S mitochondrial potential, higher = more signal.
Assay [20] in a line: resazurin metabolic signal in A549 cells – cell-based, resazurin fluorescence, 24 h, PK04 Diversity Set, profiling panel (AID 1171). Also: test concentration not given here. To be noted: A549 viability, higher = more signal, called active from +8 up or from −8 down. A general note: Alamar Blue is a resazurin reagent that responds to reducing activity.

The values that follow come from PubChem BioAssay.

Activity calls are given as the source filed them.

NADPH oxidase 5 (Homo sapiens), sequence (Q96PH1 whole entry, looked up): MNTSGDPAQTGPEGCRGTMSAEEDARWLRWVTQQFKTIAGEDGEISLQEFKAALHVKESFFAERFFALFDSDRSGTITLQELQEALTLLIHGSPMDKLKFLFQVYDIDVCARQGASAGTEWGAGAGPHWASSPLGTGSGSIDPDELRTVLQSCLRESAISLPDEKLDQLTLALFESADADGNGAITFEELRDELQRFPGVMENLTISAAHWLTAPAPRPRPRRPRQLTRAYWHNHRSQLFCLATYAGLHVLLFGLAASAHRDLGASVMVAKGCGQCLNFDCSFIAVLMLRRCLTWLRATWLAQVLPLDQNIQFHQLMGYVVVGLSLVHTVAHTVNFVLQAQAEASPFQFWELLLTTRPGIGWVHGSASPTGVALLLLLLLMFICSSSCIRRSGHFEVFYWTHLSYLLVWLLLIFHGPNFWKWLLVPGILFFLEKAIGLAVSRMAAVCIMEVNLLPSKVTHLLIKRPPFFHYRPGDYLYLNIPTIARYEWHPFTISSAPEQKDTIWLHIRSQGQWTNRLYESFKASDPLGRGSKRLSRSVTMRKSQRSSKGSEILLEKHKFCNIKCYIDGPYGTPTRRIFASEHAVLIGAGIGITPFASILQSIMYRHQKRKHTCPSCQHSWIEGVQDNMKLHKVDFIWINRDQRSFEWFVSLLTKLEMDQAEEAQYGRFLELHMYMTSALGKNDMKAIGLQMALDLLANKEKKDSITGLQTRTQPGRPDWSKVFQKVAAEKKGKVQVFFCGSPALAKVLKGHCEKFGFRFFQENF
NADPH oxidase 4 (Homo sapiens), sequence (Q9NPH5 whole entry, looked up): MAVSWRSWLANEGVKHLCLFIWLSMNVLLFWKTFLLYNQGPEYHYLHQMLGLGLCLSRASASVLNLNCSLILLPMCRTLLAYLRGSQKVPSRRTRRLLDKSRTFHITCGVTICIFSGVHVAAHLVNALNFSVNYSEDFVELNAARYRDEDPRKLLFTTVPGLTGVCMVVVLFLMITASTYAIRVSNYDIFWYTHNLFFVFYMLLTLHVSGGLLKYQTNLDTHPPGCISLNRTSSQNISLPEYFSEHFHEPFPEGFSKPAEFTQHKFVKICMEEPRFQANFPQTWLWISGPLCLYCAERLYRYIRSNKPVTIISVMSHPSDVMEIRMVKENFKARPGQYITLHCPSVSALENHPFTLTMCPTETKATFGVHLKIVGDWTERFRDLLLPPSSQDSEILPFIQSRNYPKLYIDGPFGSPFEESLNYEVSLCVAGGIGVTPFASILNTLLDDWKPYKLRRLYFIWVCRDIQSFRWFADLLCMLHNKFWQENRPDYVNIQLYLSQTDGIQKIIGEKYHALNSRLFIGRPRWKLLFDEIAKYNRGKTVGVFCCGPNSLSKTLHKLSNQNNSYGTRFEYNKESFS
NADPH oxidase 2 (Homo sapiens), sequence (P04839 whole entry, looked up): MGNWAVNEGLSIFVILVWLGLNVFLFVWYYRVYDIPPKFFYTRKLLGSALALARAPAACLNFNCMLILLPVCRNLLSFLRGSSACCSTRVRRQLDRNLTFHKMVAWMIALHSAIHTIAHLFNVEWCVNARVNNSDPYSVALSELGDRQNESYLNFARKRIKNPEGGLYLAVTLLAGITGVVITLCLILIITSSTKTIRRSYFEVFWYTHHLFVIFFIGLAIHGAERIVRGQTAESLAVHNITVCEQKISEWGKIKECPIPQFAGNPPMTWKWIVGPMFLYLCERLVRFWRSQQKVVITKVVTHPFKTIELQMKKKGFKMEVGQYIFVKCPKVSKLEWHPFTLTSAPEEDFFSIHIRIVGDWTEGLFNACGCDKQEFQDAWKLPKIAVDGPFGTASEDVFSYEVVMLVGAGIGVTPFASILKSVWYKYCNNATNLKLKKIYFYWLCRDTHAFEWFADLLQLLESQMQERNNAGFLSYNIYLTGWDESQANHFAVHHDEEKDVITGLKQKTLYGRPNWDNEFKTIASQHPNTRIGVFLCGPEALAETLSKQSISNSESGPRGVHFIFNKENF

For the compound `[N-]=[N+]=NCc1ccccc1C[C@@]1(C(N)=O)N=C(c2ccc(OCCCO)cc2)O[C@@H]1c1ccccc1CN=[N+]=[N-]`, the z-score in assay [1] is 0.315 (inactive); in [3] it was 26.2 (active); in assay [4], 10.1 (active); in assay [5] it was 1.31 (inactive); in assay [6], 1.38 (inactive); in assay [7] it was -0.107. Besides, the z-score in [8] is 0.415 (inactive); in assay [9], 0.14 (inactive); in assay [10], -1.66; in [11] it was 0.703; in [12] it was -0.323; in [13], 1.42. The z-score is -1.25 in [14]; -3.08 in assay [15]; 1.18 in [16]; -0.301 (inactive) in [17]; -1.1 in [18]; -0.422 in assay [19]. Besides, in [20], the z-score is -0.136 (inactive). Besides, the composite z-score in assay [2] worked out at 0.315.
In the case of `O=C1C2C=CC(C(O)c3cc(C(F)(F)F)cc(C(F)(F)F)c3)N(Nc3ccc([N+](=O)[O-])cc3)C2C(=O)N1c1ccccc1` (stereo not given), the z-score is -1.58 (inactive) in assay [1]; 6.16 (inactive) in assay [3]; 2.01 (inactive) in assay [4]; -6.7 (inactive) in assay [5]; 1.24 (inactive) in assay [6]; -0.431 in assay [7]. The z-score in assay [8] is -0.378 (inactive); in assay [9], -2.65 (inactive); in assay [10] it was -1.68; in [11], -1.61; in assay [12], 0.294; in assay [13], -3.51. Further, the z-score in [14] was -2.62; in [15], -4.06; in assay [16], -0.982; in assay [17], -0.699 (inactive); in assay [18], -1.03; in [19], -1.99. Moreover, the z-score in [20] is -0.0362 (inactive). The compound further came in with a composite z-score in assay [2] of 0.361.
On to `O=C1OCC=C[C@H]2OC34C=CCN(c5ccc(Cl)cc5)C(=O)[C@H]3N(CCCCCO)C(=O)[C@@H]4[C@@H]12` (stereo not given in full), for which the z-score was 0.553 (inactive) in [1]; 2.47 (inactive) in [3]; 0.622 (inactive) in [4]; 0.871 (inactive) in [5]; 0.502 (inactive) in assay [6]; -0.646 in assay [7]. In addition, the z-score in assay [8] is 1.95 (inactive); in assay [9], 0.525 (inactive); in assay [10] it was 2.87; in [11], -0.746; in assay [12], 0.699; in assay [13], -0.231. Besides, the z-score in assay [14] is 0.733; in assay [15] it was 0.707; in assay [16], -0.26; in [17] it was 0.37 (inactive); in assay [18], 0.536; in [19], 1.35. Also, in assay [20], the z-score was -0.283 (inactive). In [2], this compound registered a composite z-score of 0.0927.
In the case of `COCCOC(=O)N1C(=O)[C@@]2(c3cc(C#CC4(O)CCCCCC4)ccc31)[C@H](C(=O)N1CCCCCCC1)[C@H]1C(=O)O[C@H](c3ccccc3)[C@H](c3ccccc3)N1[C@@H]2c1ccc(OCCO)cc1`, the z-score is 1.08 (inactive) in assay [1]; 5.11 (inactive) in assay [3]; 2.64 (inactive) in assay [4]; 0.539 (inactive) in assay [5]; 1.27 (inactive) in assay [6]; -0.108 in assay [7]. Moreover, the z-score in assay [8] was 0.738 (inactive); in [9], 0.507 (inactive); in [10], 1.36; in assay [11], 0.364; in assay [12], 1.85; in [13], 0.783. Further, the z-score in [14] is -1.62; in [15], -2.6; in assay [16], -0.914; in assay [17] it was -2.37 (inactive); in assay [18] it was -0.693; in [19], -0.756. Moreover, in assay [20], the z-score was 1.08 (inactive). Further, the composite z-score in assay [2] is 2.64.
Take `CCC[C@@H]1C[C@@]1(CCC)[C@@H](NP(=O)(c1ccccc1)c1ccccc1)c1ccc(Cl)cc1`: the z-score in assay [1] was -2.39 (inactive); in assay [3], 0.887 (inactive); in assay [4], 0.0991 (inactive); in [5], 0.278 (inactive); in [6], 0.323 (inactive); in assay [7], 0.0038. In addition, the z-score was -0.769 (inactive) in [8]; -1.97 (inactive) in [9]; 0.429 in [10]; -1.19 in assay [11]; -1.03 in assay [12]; -1.99 in assay [13]. The z-score was -1.45 in assay [14]; -2.28 in [15]; -4.09 in [16]; -0.876 (inactive) in assay [17]; -0.618 in assay [18]; -1.81 in assay [19]. In [20], the z-score was 0.419 (inactive). In [2], this compound registered a composite z-score of 0.0315.
